Reference: PubChem BioAssay
Values joined by “and” are separate entries in the source; they are usually repeats but may differ in a detail not shown here. Equal values may be shown once. Results filed as inconclusive are left out. Active and inactive are the calls of the source.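 The calls were made as follows, unless noted: active = normalized viability below 100% at a tested concentration; inactive = the rest.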

Key:
[1] = viability loss in pontine glioma line – cell-based, SU-DIPG-XIII, MIPE4.0, CellTiter-Glo, qHTS, dose response (AID 1347061; cut-off not given, nearly all actives have AC50 up to about 37 µM;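 also: cells exposed to compound for 48 hours before readout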); conditions: CellTiter-Glo ATP luminescence
[2] = viability loss in pontine glioma line – cell-based, SU-DIPG-IV, MIPE4.0, CellTiter-Glo, qHTS, dose response (AID 1347063; cut-off not given, nearly all actives have AC50 up to about 30 µM;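 also: compound exposure lasted 48 hours before the viability readout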); conditions: CellTiter-Glo ATP luminescence
[3] = viability loss in pontine glioma line – cell-based, SU-DIPG-XIII, MIPE5.0, CellTiter-Glo, qHTS, dose response (AID 1347064; cut-off not given, nearly all actives have AC50 up to about 23 µM;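 also: cells exposed to compound for 48 hours before the viability read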); conditions: CellTiter-Glo ATP luminescence
[4] = viability loss in pontine glioma line – cell-based, SU-DIPG-XXV, MIPE5.0, CellTiter-Glo, qHTS, dose response (AID 1347065; cut-off not given, nearly all actives have AC50 up to about 26 µM;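 also: cells exposed to compound for 48 hours before ATP readout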); conditions: CellTiter-Glo ATP luminescence
[5] = growth inhibition of DIPG cells – cell-based, MIPE5.0 library, qHTS (AID 1347068; cut-off not given, nearly all actives have IC50 up to about 30 µM;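 also: cells exposed to compound for 48 hours before viability readout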); conditions: SU-DIPG-XXV viability
[6] = compounds altering HSF1 focus formation in cells – imaging, Selleck Cancer Library (AID 1347162; in the data active = plate-normalised HSF1 focus index below about 0.46); conditions: human cells, HSF1 nuclear foci imaging, at 10 µM; SSMD: measured here: HSF1 foci SSMD mean; cell count: measured here: cell number; plate-normalised HSF1 focus index: stronger effect = lower value
[7] = drug combination growth inhibition, ovarian cancer – cell-based, oncology-focused library, rucaparib conditional, profiling panel (AID 1508598); conditions: patient-derived ovarian cancer cells, CellTiter-Glo viability, 144 h, stronger effect = lower value
[8] = viability loss in pontine glioma line – cell-based, JHH-DIPG-1, MIPE4.0, CellTiter-Glo, qHTS, dose response (AID 1347062; cut-off not given, nearly all actives have AC50 up to about 27 µM); conditions: JHH-DIPG-1 viability, CellTiter-Glo ATP luminescence
[9] = growth inhibition of DIPG cells – cell-based, MIPE4.0 library, CellTiter-Glo luminescence, qHTS (AID 1347066; cut-off not given, nearly all actives have AC50 up to about 30 µM;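 also: cells exposed to compound for 48 hours before readout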); conditions: SU-DIPG-VI viability, CellTiter-Glo ATP luminescence
[10] = MELAS cybrid and Rieske KO viability enhancers – cell-based, MELAS cybrids, Rieske KO mouse fibroblasts, CellTiter-Glo, primary screen (AID 1508586;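 active = mean z-score across replicates of 1.96 or higher in either the MELAS or the Rieske mutant cell line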;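 also: z relative to plate mean and SD of compound and empty wells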); conditions: low glucose
[11] = JHH-DIPG-1 glioma cell viability, MIPE5.0 library, CellTiter-Glo luminescence, qHTS (AID 1347067; cut-off not given, nearly all actives have AC50 up to about 26 µM;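 also: cells exposed to compound for 48 hours before readout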); conditions: JHH-DIPG-1 glioma viability, CellTiter-Glo ATP luminescence
[12] = viability loss with induced miR-34 in A549 – imaging, A549 dox-inducible miR-34, nuclei and caspase counts, primary screen (AID 1347080;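 active = compounds whose cell count with miR-34 switched on is under 0.7 times the count with it off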); conditions: A549 miR-34 inducible, Hoechst nuclei count, 48 h
[13] = growth inhibition, single agent or in combination, cell-based, chromothripsis tumors, cisplatin or BGB combos (AID 1671449; in the data active = inhibition above about 80%;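 also: cells exposed for 96 hours; 0% = vehicle DMSO and 100% = killing by high DMSO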); conditions: LFS_MB_P medulloblastoma cells
[14] = growth inhibition, single agent and combos, cell-based, chromothripsis tumors, cisplatin or BGB combos (AID 1671450; in the data active = inhibition above about 80%;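 also: cells exposed to compound for four days; 0% = vehicle DMSO and 100% = cell killing by high DMSO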); conditions: HDN33 neuroblastoma cells, stronger effect = higher value
[15] = growth inhibition, single agents and combos, ICB984, cell-based, cisplatin or BGB combos, synergistic combos for chromothripsis tumors (AID 1671451; call rule not given here;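 also: cells exposed for 96 hours before readout; 0% = vehicle DMSO and 100% = killing by high DMSO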); conditions: ICB984 medulloblastoma cells, drug combinations, stronger effect = higher value
[16] = growth inhibition, single agents and combos, HTB85, cell-based, BGB or cisplatin IC20 combos, synergistic combos for chromothripsis tumors (AID 1671453; in the data active = inhibition above about 80%;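 also: cells exposed for 96 hours before readout; 0% = vehicle DMSO and 100% = high DMSO killing control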); conditions: HTB85 osteosarcoma cells, drug combinations, stronger effect = higher value
[17] = growth inhibition, MDA-MB-436, cell-based, BGB or cisplatin combos, synergistic combos for chromothripsis tumors (AID 1671458; call rule not given here;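 also: cells exposed for 96 hours; 0% = vehicle DMSO and 100% = killing by high DMSO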); conditions: MDA-MB-436 breast carcinoma growth inhibition, drug combinations, stronger effect = higher value
[18] = BT084 cell growth, single and combined drugs, ICGC_MB145, cisplatin and BGB IC40 combos (AID 1671461; in the data active = inhibition above about 80%;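 also: cells exposed to drugs for 96 hours; 0% = vehicle DMSO and 100% = high DMSO full killing control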); conditions: BT084 medulloblastoma cells, drug combinations, stronger effect = higher value
[19] = RCMB18 cell growth, single agent and combined, cisplatin and BGB IC40 combos (AID 1671462; in the data active = inhibition above about 80%;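 also: cells exposed to compound for four days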); conditions: RCMB18 medulloblastoma cells, stronger effect = higher value
[20] = CRL1545 cell growth, single agent and combined, cisplatin and BGB IC20 combos (AID 1671464; in the data active = inhibition above about 80%;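 also: cells exposed to compound for 96 hours before readout; 0% = vehicle DMSO and 100% = high DMSO killing control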); conditions: CRL1545 osteosarcoma cells, stronger effect = higher value
[21] = measured here: with BGB IC20 combination, at 0.5 µM
[22] = measured here: with cisplatin IC20 combination, at 0.5 µM

CCn1c(-c2nonc2N)nc2c(C#CC(C)(C)O)ncc(OC[C@H]3CCCNC3)c21
AC50 [1]: 16.6 µM (active)
AC50 [2]: 7.43 µM (active)
AC50 [3]: 2.63 µM (active)
AC50 [4]: 2.35 µM (active)
IC50 [5]: 16.6 µM (active)
SSMD [6]: 1.18
cell count [6]: 6930
plate-normalised HSF1 focus index [6]: 1.06 (inactive)
viability ([7]; at 0.000305 µM, OCI-C5x cells, with rucaparib 10 µM, 100% = cells with rucaparib alone): 119% (inactive)
viability ([7]; at 0.000305 µM, OCI-C5x cells, without rucaparib): 119% (inactive)
viability ([7]; at 0.000305 µM, OCI-P5x cells, with rucaparib 20 µM, 100% = cells with rucaparib alone): 98.8% (active)
viability ([7]; at 0.000305 µM, OCI-P5x cells, without rucaparib): 93.1% (active)
viability ([7]; at 0.00122 µM, OCI-C5x cells, with rucaparib 10 µM, 100% = cells with rucaparib alone): 129% (inactive)
viability ([7]; at 0.00122 µM, OCI-C5x cells, without rucaparib): 125% (inactive)
viability ([7]; at 0.00122 µM, OCI-P5x cells, with rucaparib 20 µM, 100% = cells with rucaparib alone): 100% (inactive)
viability ([7]; at 0.00122 µM, OCI-P5x cells, without rucaparib): 99.7% (active)
viability ([7]; at 0.00488 µM, OCI-C5x cells, with rucaparib 10 µM, 100% = cells with rucaparib alone): 133% (inactive)
viability ([7]; at 0.00488 µM, OCI-C5x cells, without rucaparib): 119% (inactive)
viability ([7]; at 0.00488 µM, OCI-P5x cells, with rucaparib 20 µM, 100% = cells with rucaparib alone): 109% (inactive)
viability ([7]; at 0.00488 µM, OCI-P5x cells, without rucaparib): 99.7% (active)
viability ([7]; at 0.0195 µM, OCI-C5x cells, with rucaparib 10 µM, 100% = cells with rucaparib alone): 118% (inactive)
viability ([7]; at 0.0195 µM, OCI-C5x cells, without rucaparib): 125% (inactive)
viability ([7]; at 0.0195 µM, OCI-P5x cells, with rucaparib 20 µM, 100% = cells with rucaparib alone): 107% (inactive)
viability ([7]; at 0.0195 µM, OCI-P5x cells, without rucaparib): 109% (inactive)
viability ([7]; at 0.0781 µM, OCI-C5x cells, with rucaparib 10 µM, 100% = cells with rucaparib alone): 124% (inactive)
viability ([7]; at 0.0781 µM, OCI-C5x cells, without rucaparib): 119% (inactive)
viability ([7]; at 0.0781 µM, OCI-P5x cells, with rucaparib 20 µM, 100% = cells with rucaparib alone): 89.1% (active)
viability ([7]; at 0.0781 µM, OCI-P5x cells, without rucaparib): 101% (inactive)
viability ([7]; at 0.313 µM, OCI-C5x cells, with rucaparib 10 µM, 100% = cells with rucaparib alone): 113% (inactive)
viability ([7]; at 0.313 µM, OCI-C5x cells, without rucaparib): 131% (inactive)
viability ([7]; at 0.313 µM, OCI-P5x cells, with rucaparib 20 µM, 100% = cells with rucaparib alone): 85.8% (active)
viability ([7]; at 0.313 µM, OCI-P5x cells, without rucaparib): 109% (inactive)
viability ([7]; at 1.25 µM, OCI-C5x cells, with rucaparib 10 µM, 100% = cells with rucaparib alone): 114% (inactive)
viability ([7]; at 1.25 µM, OCI-C5x cells, without rucaparib): 136% (inactive)
viability ([7]; at 1.25 µM, OCI-P5x cells, with rucaparib 20 µM, 100% = cells with rucaparib alone): 72.5% (active)
viability ([7]; at 1.25 µM, OCI-P5x cells, without rucaparib): 90.8% (active)
viability ([7]; at 5 µM, OCI-C5x cells, with rucaparib 10 µM, 100% = cells with rucaparib alone): 94.5% (active)
viability ([7]; at 5 µM, OCI-C5x cells, without rucaparib): 128% (inactive)
viability ([7]; at 5 µM, OCI-P5x cells, with rucaparib 20 µM, 100% = cells with rucaparib alone): 67.2% (active)
viability ([7]; at 5 µM, OCI-P5x cells, without rucaparib): 68.3% (active)

CN(C)c1cc(NC(=O)CNC(C)(C)C)c(O)c2c1C[C@H]1C[C@H]3[C@H](N(C)C)C(=O)C(C(N)=O)=C(O)[C@@]3(O)C(=O)C1=C2O
outcome [1]: inactive
outcome [8]: inactive
outcome [9]: inactive
z-score ([10]; MELAS cybrid survival, CellTiter-Glo 48 h, stronger effect = higher value): 0.577 (inactive)
z-score ([10]; Rieske KO mouse fibroblast survival, CellTiter-Glo 72 h): 0.0397

CC(C)(C)OC(=O)Nc1ccc(-c2cc(C(=O)NCCCCCCC(=O)NO)no2)cc1
AC50 [1]: 13.2 µM (active)
AC50 [2]: 2.64 µM (active)
AC50 [3]: 1.86 µM (active)
AC50 [4]: 2.95 µM (active)
AC50 [11]: 3.72 µM (active)
fold change ([12]; stronger effect = lower value, cell number ratio, induced over uninduced): 1.08 (inactive)
fold change ([12]; measured here: relative caspase fold change +Dox/-Dox): 1.18
cell count ([12]; measured here: total cells with miR-34 induction, stronger effect = lower value): 3170
cell count ([12]; measured here: total cells without miR-34 induction): 2940
SSMD [6]: -0.325
cell count [6]: 7020
plate-normalised HSF1 focus index [6]: 0.983 (inactive)
inhibition ([13]; at 0.5 µM, stronger effect = higher value): -18.3% (inactive) and -10.4% (inactive)
inhibition ([13]; measured here: combination with BGB IC20, at 0.005 µM): -24.2% and -11.2%
inhibition ([13]; measured here: combination with BGB IC40, at 0.005 µM): -24.3% and -8.96%
inhibition ([13]; measured here: combination with BGB IC40, at 0.05 µM): -25.1% and 5.48%
inhibition ([13]; measured here: combination with cisplatin, at 0.5 µM, stronger effect = higher value): -19.2% and 23.7%
inhibition ([13]; measured here: combination with cisplatin, at 5 µM, stronger effect = higher value): 70% and 74.7%
inhibition ([14]; BGB combo, at 5 µM): 75.4% and 95.4%
inhibition ([14]; at 0.5 µM): -11.6% (inactive) and 3.28% (inactive)
inhibition ([14]; cisplatin combo, at 5 µM): 84.3% and 99.1%
inhibition [14, 21]: -23% and -2.22%
inhibition [14, 22]: 1.12% and 13.2%
inhibition ([14]; single agent, at 5 µM): 86.2% and 98%
inhibition ([15]; BGB IC20 combo, at 0.005 µM): -9.7% and -9.21%
inhibition ([15]; BGB IC40 combo, at 0.005 µM): -27.3% and -46%
inhibition ([15]; BGB IC40 combo, at 0.05 µM): 38.6% and 39.7%
inhibition ([15]; at 0.5 µM): -16.4% (inactive) and -21.9% (inactive)
inhibition ([15]; cisplatin combo, at 0.05 µM): 35.7% and 37.3%
inhibition ([15]; cisplatin combo, at 0.5 µM): -28% and -20.5%
inhibition ([15]; cisplatin combo, at 5 µM): -41.9% and -70.6%
inhibition ([15]; measured here: 5 uM single agent, at 5 µM): -17.6% and -12.3%
inhibition ([16]; at 0.5 µM): -17.8% (inactive) and -4.69% (inactive)
inhibition ([16]; measured here: with BGB IC20, at 0.5 µM): -25.7% and -17.1%
inhibition ([16]; measured here: with BGB IC20, at 5 µM): 49.9% and 86.7%
inhibition ([16]; measured here: with cisplatin IC20, at 0.5 µM): -5.92% and 8.08%
inhibition ([16]; measured here: with cisplatin IC20, at 5 µM): 62.7% and 92.5%
inhibition ([16]; single agent, at 5 µM): 77.5% and 87.2%
inhibition ([17]; at 0.5 µM): -5.18% (inactive) and -14.7% (inactive)
inhibition ([17]; measured here: BGB combination, at 0.5 µM): -6.05% and -29.4%
inhibition ([17]; measured here: BGB combination, at 5 µM): 54.7% and 62.5%
inhibition ([17]; measured here: cisplatin combination, at 0.5 µM): -18.7% and -11.1%
inhibition ([17]; measured here: cisplatin combination, at 5 µM): 56.9% and 63%
inhibition ([18]; at 0.5 µM): 9.8% (inactive) and 2.37% (inactive)
inhibition ([18]; cisplatin combination, at 0.5 µM): 8.11% and 13.2%
inhibition ([18]; cisplatin combination, at 5 µM): 29.8% and 83.8%
inhibition ([18]; measured here: BGB IC40 combination 0.05 uM, at 0.05 µM): -31% and -31.3%
inhibition ([18]; single agent, at 5 µM): 33.2% and 32%
inhibition ([19]; at 0.5 µM): -13.3% (inactive) and 2% (inactive)
inhibition ([19]; cisplatin combo, at 5 µM): 55.6% and 86.3%
inhibition ([19]; measured here: BGB IC40 combination, at 0.05 µM): 43.9% and -7.68%
inhibition ([19]; measured here: combination with cisplatin, at 0.5 µM): -24.8% and 36.6%
inhibition ([19]; single agent, at 5 µM): 42.9% and 30.3%
inhibition ([20]; at 0.5 µM): 51.1% (inactive) and 53.4% (inactive)
inhibition [20, 21]: 34.6% and 54.1%
inhibition [20, 22]: 58.7% and 53.1%
inhibition ([20]; single agent, at 0.05 µM): -13.9% and 7.41%
inhibition ([20]; single agent, at 5 µM): 94% and 95%
